# This is one part of a sample in which hits are shown more often than they occur.
# HIV RNase H inh-1 – blocks HIV-1 RNase H cleavage of RNA/DNA duplex. P04585. RT-RNase H RNA/DNA duplex cleavage, fluorescence. inhibition, % at 10 µM. actives 1.9% (n = 65,000). AID 565; in the data active = inhibition above about 50%
# RmlCD inh mix – inhibitors of RmlC and RmlD coupled enzymes | RmlC/RmlD coupled enzyme inhibition, 384-well mixture HTS | inhibition, % at 5.5 µM | actives 0.39% (n = 110,000) | AID 1532; in the data active = inhibition above about 30%, passing the limit was not always enough; inconclusive = no clear call, values can overlap the other calls
# HIV RNase H inh-2 – confirmation of HIV-1 reverse transcriptase RNase H inhibitors | shares compounds with HIV RNase H inh-1 | Recombinant RT RNase H, fluorescent RNA/DNA duplex cleavage | inhibition, % at 10 µM | actives 39% (n = 1,000); in the data active = inhibition above about 48%; inconclusive = no clear call, values can overlap the other calls
# An asterisk follows results filed as active; i = inactive; ? = inconclusive; . = no result shown.
SMILES,HIV RNase H inh-1,RmlCD inh mix,HIV RNase H inh-2
CCOc1ccc(-c2nnc(N(CC)C(=O)C3CCC3)s2)cc1,66.3*,-15.4,0.9
NS(=O)(=O)c1cc(C(=O)OCC(=O)NC2CC2)ccc1Cl,.,-18.5,.
CCCCn1c(NCc2ccccc2O)nc2ccccc21,-18.6,11.6,.
CCOC(=O)CSc1nc2cc(C(=O)NCc3ccco3)ccc2c(=O)n1C1CCCCC1,73.0*,13.6,57.5*
COc1ccc(C2=NO[C@@H]3C(=O)N(c4ccc(C)cc4C)C(=O)[C@H]23)cc1OC,54.3*,-9.7,-7.5
CCOC(=O)c1ccc2c(c1)NC(=O)C(N1CCN(c3ccc(OC)cc3)CC1)S2 (configuration not stated),85.3*,7.0,-4.8
N#CC1=C(C2CC2)CC(c2ccccc2)C(C#N)=C1N (configuration not stated),-63.2,8.6,.
CC(C)OC(=O)c1nn2c(C(F)(F)F)cc(-c3ccc(Br)o3)nc2c1Br,66.5*,-3.7,-7.1
CC1(C)CC(=O)C(=Cc2cn(-c3ccccc3)nc2-c2ccc(Cl)cc2)C(=O)C1,.,-5.7,.
O=C(CSC1=NS(=O)(=O)c2ccccc21)Nc1ccccc1,55.1*,0.1,7.2
CCNC(=O)c1sc(=S)n(-c2ccc(C)cc2)c1N,.,17.5,.
Cc1ccc(-c2cc(C(F)F)n3ncc(C(=O)NCc4ccco4)c3n2)cc1,70.3*,21.9,73.8*
CN(C)c1ccc(C(=O)Nc2nnc(-c3ccc(Cl)cc3)o2)cc1,57.1*,4.9,31.2
Cc1ccc(NCN2C(=O)C3C4C=CC(C4)C3C2=O)cc1 (configuration not stated),-11.5,8.6,.
COc1ccc(CCNC(=O)C2CC(c3cc(C(F)(F)F)cc(C(F)(F)F)c3)=NO2)cc1 (configuration not stated),.,-1.4,.
COc1ccc(OC)c(-n2nnnc2SCC(=O)NCCc2ccccc2)c1,-26.4,.,.
CCCCN(CC)S(=O)(=O)c1ccc(C(=O)Nc2nnc(-c3cccs3)o2)cc1,74.0*,-1.2,?
O=C(Cn1c(=O)oc2cc(S(=O)(=O)N3CCCC3)ccc21)NC1CCCc2ccccc21 (configuration not stated),65.1*,.,76.3*
Fc1ccc(-c2nnc(Cc3nnc(-c4ccc(F)cc4)o3)o2)cc1,-2.2,i,.
COc1cc(O)oc1C=Nc1ccc(Oc2ccccc2)cc1,.,-7.9,.
CNC(=O)c1cc2cc(OC)ccc2oc1=O,.,-0.3,.
COc1ccc(OC)c(C2/C(=C(/O)c3ccc(C)cc3)C(=O)C(=O)N2Cc2ccco2)c1 (configuration not stated),3.0,.,.
CCOC(=O)c1c(NC(=O)CNCC(O)CO)sc(C)c1C (configuration not stated),-10.5,13.4,.
N#Cc1c(N)nc(SCC(=O)NC2CCCCC2)c(C#N)c1-c1ccc(Cl)cc1,81.8*,12.2,58.8*
Oc1ccc(Nc2nc(-c3ccc4ccccc4c3)cs2)cc1,.,95.0,.
SMILES,HIV RNase H inh-1,RmlCD inh mix,HIV RNase H inh-2
CCOC(=O)C(Cc1ccccc1)NC(=O)Cn1nnc(-c2ccc(SC)cc2)n1 (configuration not stated),.,19.2,.
CC1=Nn2c(nnc2-c2n[nH]c3c2CCC3)SC1,-4.7,-45.8,.
Cc1nnc(SCC(=O)Nc2sc3c(c2C(N)=O)CCCC3)[nH]c1=O,.,57.8,.
COC(=O)c1sc(=S)n(-c2ccccc2OC)c1N,.,-9.1,.
N#Cc1sc2nc(-c3ccccc3)cc(-c3ccco3)c2c1N,94.6*,4.7,-5.3
Clc1ccccc1/C=N/c1cc(-c2ccccc2)nn1-c1ccccc1,.,11.6,.
O=C(Cn1c(=O)oc2cc(S(=O)(=O)N3CCCCCC3)ccc21)NC1CCCCCCC1,25.7,-7.9,.
COc1ccccc1-c1cc(C(=O)N2CCN(c3ccccc3OC)CC2)no1,78.0*,7.1,47.4
C/C(=N\O)C(=O)NCCN1CCCCC1,-0.8,4.1,.
CN1CCc2c(c3ccccc3n2Cc2ccccc2)C1,-6.4,-2.5,.
O=C(Nc1nnc(-c2ccc3c(c2)CCCC3)o1)c1ccccc1,.,-11.7,.
CN1CCN(C(=O)c2sc(=S)n(-c3ccccc3)c2N)CC1,94.9*,-3.5,59.0*
CCN1C(=O)N[C@H](c2ccc(Br)cc2)C(C(C)=O)=C1C,.,-12.7,.
CCOC(=O)c1ccc(NC(=O)C2(c3ccc(OC)cc3)CCOCC2)cc1,.,-6.0,.
O=C(O)c1cccc(NC(=O)c2cccc(S(=O)(=O)N3CCCCC3)c2)c1,-9.3,6.1,.
CCCCOC(=O)C(C)Nc1n[nH]c(=S)[nH]c1=O (configuration not stated),.,-9.4,.
N#Cc1cc2c(nc1SCC(=O)N1CCCCC1)CCCCC2,11.4,-12.4,.

# High-throughput results: PubChem, several laboratories
